High-throughput results deposited in PubChem BioAssay by National Center for Advancing Translational Sciences (NCATS).
Sampled rows, rich in hits. Any-hit rate of the full collection: about 2.7%.
RXFP1 agonist: activates the human relaxin receptor RXFP1 | Potency, µM (series often up to 57.5 µM), without a hit: at the highest dose activation, actives largely listed as activators | HEK293T-RXFP1 cAMP TR-FRET, 30 min; response scale: percent of porcine relaxin response, buffer zero | 370,000 tested, 0.3% active; active = well fitted activation curve with a large enough effect; inconclusive = small, poorly fitted or top-dose-only effect; also: potency is read from the fitted curve at half-maximal effect; % is scaled to controls: 0 for no effect and ±100 for the full control effect; nearly all actives have a fitted effect of over 60% in size
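cAMP rise read by TR-FRET after 30 min, 37C compound exposure (up to 58 uM) in RXFP1-transfected HEK293 cells with Ro 20174 present. EC50 from Hill-equation fits, with 29 nM porcine relaxin as 100% and buffer as basal.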
gsp antagonist: gsp mutant antagonism; gsp-mutant cells, cAMP HTRF, 30 min; Potency, µM (titrated, usually from 76.9 µM), without a hit: at the highest dose activity change, negative = inhibition, actives largely listed as inhibitors; 340,000 tested, 0.4% active; AID 624288; calls by dose curve; cell line not stated here;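 also: intracellular cAMP measured with PDE inhibitor Ro 20-1724 present during compound exposure; potency is read from the fitted curve at half-maximal effect; % is scaled to controls: 0 for no effect and ±100 for the full control effect; nearly all actives have a fitted effect of over 65% in size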
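HTRF cAMP measurement after 30 min RT detection following 30 min, 37C compound treatment alongside […] (added as 300 uM solution) in G418-selected cells seeded at 2000/well and grown 16–24 h.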
pAkt inh: inhibitors of Akt phosphorylation; Neuro2A IGF-stimulated pAkt S473 HTRF, 20 min; hits give low values; activity change, % for hits at 50 µM; AID 651550; 360,000 tested, 0.32% active; in the data active = activity change below about -80%; inconclusive = mostly about -51% to -80%; also: % is scaled to controls: 0 for no effect and ±100 for the full control effect
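Neuro2A cells (4,500/well, DMEM with 0.5% FBS) were treated with compound at a single 50 µM final concentration, stimulated with 6 nM IGF for 20 min at 37 °C, and lysed. Phospho-Akt Ser473 was read by HTRF as 665/615 ratio ×10^4.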
RXFP1 antag: RXFP1 (human) relaxin receptor antagonism; Q9HBX9; HEK293-RXFP1, relaxin-stimulated cAMP HTRF, 30 min; hits give low values; activity change, negative = inhibition, % at 57.5 µM; 350,000 tested, 0.59% active; AID 1259400;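 active = activity change of -60% or lower, but not beyond a set lower limit; inconclusive = change between -60% and -40%, or beyond the set limit; inactive = change above -40%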; also: % is scaled to controls: 0 for no effect and ±100 for the full control effect
ClpP mod: qHTS Assay for Activators of ClpP | ATP-dependent Clp protease proteolytic subunit (Bacillus subtilis (strain 168)), P80244 | purified B. subtilis ClpP, FRET peptide cleavage, 20 min | Potency, µM (titrated, usually from 57.5 µM), for inactives: at the top dose activity change, negative = active | 340,000 tested, 1.9% active | AID 651965, 2013; active = well fitted falling curve with a large enough effect; inconclusive = small, poorly fitted or top-dose-only effect; inactive = no such curve, though single readings can be large or run the other way; also: potency is read from the fitted curve at half-maximal effect; the source files actives as falling curves though it sought activators and does not explain the sign; nearly all actives have a fitted effect of over 65% in size
Target sequence (P80244 whole entry, looked up): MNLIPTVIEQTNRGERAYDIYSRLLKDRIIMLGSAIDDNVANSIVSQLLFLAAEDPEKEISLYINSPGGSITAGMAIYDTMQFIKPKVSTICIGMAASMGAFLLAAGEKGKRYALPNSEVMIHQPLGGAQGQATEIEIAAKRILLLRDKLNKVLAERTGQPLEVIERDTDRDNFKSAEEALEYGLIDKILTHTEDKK
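Buffer: 100 mM Tris/HCl pH8, 100 mM KCl, 0.05% low protease BSA, 2.5% glycerol, 0.01% Tween-20. ClpP 10 microg/mL final; 20 min RT; delta FRET normalized to ADEP and DMSO controls.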
gsp agonist: gsp mutant agonism; 340,000 tested, 0.13% active; Potency, µM (highest dose often 76.9 µM), for the others: at the top dose activation (cAMP increase), hits mostly activators; gsp mutant cells, cAMP HTRF, 30 min; AID 624287; active = well fitted activation curve with a large enough effect; inconclusive = small, poorly fitted or top-dose-only effect, or another doubt; inactive = no such curve, though single readings can be large or run the other way; cell line not stated here;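 also: phosphodiesterase inhibitor Ro 20-1724 added with compounds to block cAMP breakdown; potency is read from the fitted curve at half-maximal effect; nearly all actives have a fitted effect of over 60% in size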
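Cells stably selected in G418 were plated at 2000/well, grown 16-24 hr, then given compounds in DMSO with the PDE inhibitor […] (300 uM solution added) for 30 min at 37C; cAMP was read by HTRF.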
An asterisk follows results filed as active; i = inactive; ? = inconclusive; · = no result given; [ ] = dose if it differs, or a comment.

SMILES	RXFP1 agonist	gsp antagonist	pAkt inh	RXFP1 antag	ClpP mod	gsp agonist
Cc1nn(Cc2ccc(Cl)cc2)c(C)c1NC(=O)CCCn1nc(C)c([N+](=O)[O-])c1C	-0.5%	4.1%	i	·	-1.4%	-8.8%
Cn1cc(CN2CCC(Oc3ccc(C(=O)N4CCCCC4)cc3)CC2)cn1	-0.4%	-11.0%	i	-8.1	-1.6%	5.8%[15.4 µM]
CCOC(=O)c1c(C)[nH]c(C(=O)OCC(=O)N2CC(C)OC(C)C2)c1C (stereo not given)	-0.1%	-0.5%	-130.2%*	5.3	-2.1%	?
Cc1cc(OCC(=O)N2CCOCC2)cc2oc(=O)c3ccccc3c12	1.8%	-6.4%	i	-0.4	7.08µM*	-34.9%
COC(=O)c1ccc2c(=O)[nH]c(CCl)nc2c1	3.4%	2.6%	i	-9.3	·	1.4%
COc1cc(S(=O)(=O)n2cnc(C)c2)ccc1Br	1.2%	16.7%	i	8.8	·	?
CN1CCN(c2ccc(-c3cc(O)c4ncccc4c3)cc2)CC1	-0.5%	·	·	·	·	·
COc1ccc(Cl)cc1NC(=O)CN(C)C(=O)C1COc2ccccc2O1 (stereo not given)	·	-24.0%	i	-10.1	-2.7%	1.5%
CC(C)CC(=O)N1C/C=C\C[C@@H](c2ccc(Cl)cc2)N(Cc2ccc(Cl)cc2)C(=O)[C@@H]1Cc1ccccc1	·	·	·	·	0.6%	·
COc1ccc(-c2nc3ccccc3o2)cc1NC(=O)c1ccc(-c2ccc(Br)cc2)o1	8.3%	·	·	·	-19.4%	·
N#Cc1c(N)nc(SCC(=O)NCCc2ccccc2)c(C#N)c1-c1cccs1	?	-0.2%	-89.4%*	9.8	?	?
CCOc1ccc(NC(=O)c2oc3ccccc3c2NC(=O)c2c(F)cccc2F)cc1	3.4%	·	·	·	-5.8%	·
C=C(C(=O)O)c1ccc2ccccc2c1	·	·	·	·	4.2%	·
CCc1ccc(NC(=O)c2sc3nc(C)c(Cl)c(C)c3c2NC(=O)c2ccccc2OC)cc1	?	·	·	·	-2.8%	·
O=C(NCCCOc1cccc(CN2CCCCC2)c1)c1ccc(Cl)c(Cl)c1	1.0%	12.5%	i	-20.3	15.8µM*	5.0%[15.4 µM]
OCCNc1ncnc2c1c(-c1ccccc1)c(-c1ccccc1)n2Cc1ccco1	1.3%	-21.4%	i	0.6	28.2µM*	0.8%
Cc1cc(/C=C2\SC(=S)NC2=O)c(C)n1-c1ccc(O)cc1	-2.0%	31.6µM*	i	?	0.6%	-2.1%
O=C(NCCO)c1ccccc1O	-4.7%	-11.1%	i	-4.8	31.6µM*	-29.6%
O=C(CCN1C(=O)/C(=C/c2ccccc2)SC1=S)NNC(=O)c1ccncc1	-1.5%	39.8µM*	i	-0.5	·	-30.8%
Cc1cc(C)c(S(=O)(=O)N2CCN(C(=O)CN3C(=O)NC4(CCCC4)C3=O)CC2)c(C)c1	-3.2%	7.8%	i	-0.7	35.5µM*	3.4%
COc1ccc(-c2nc3ccccc3o2)cc1NC(=O)COc1ccc(C)cc1	·	·	·	·	4.6%	·
CCCCCCCCOC(=O)CCc1c(C)[nH]c(=S)[nH]c1=O	5.2%	6.1%	i	-70.1*	1.4%	14.1%
CCCCN(C(=O)CCOc1ccc(OCC)cc1)c1c(N)n(Cc2ccccc2)c(=O)[nH]c1=O	·	·	i	4.4	-3.8%	-78.0%
O=C(O)CC/C(=N\Nc1ccc([N+](=O)[O-])cc1)c1ccccc1	0.0%	31.6µM*	i	-10.3	0.0%	8.0%[15.4 µM]
CCOC(=O)c1ccc(NC(=O)c2nc[nH]c2C(=O)N[C@@H](C)CO)cc1	·	·	i	10.7	-0.7%	-35.2%
SMILES	RXFP1 agonist	gsp antagonist	pAkt inh	RXFP1 antag	ClpP mod	gsp agonist
Cc1ccc(C)c(NC(=O)CN(C)C(=O)c2oc3c(Cl)cccc3c2C)c1	1.0%	?	i	14.6	·	-6.5%[15.4 µM]
Cc1cccn2c(=O)c3cc(C(=O)O)n(C)c3nc12	10.2%	-4.1%	i	·	31.6µM*	?
Cc1cccc(C(=O)OCC(=O)NCc2cccs2)c1	0.6%	-1.1%	i	-14.5	·	-2.0%[15.4 µM]
COc1cc2c(=O)n(CC3CCCO3)c(=O)n(CC(=O)Nc3cccc(Cl)c3)c2cc1OC (stereo not given)	0.4%	0.0%	i	3.8	31.6µM*	-26.7%
O=C(CCN1C(=O)c2ccccc2S1(=O)=O)Nc1ccc(F)c(F)c1F	0.2%	3.7%	i	-76.0*	·	0.8%[15.4 µM]
CC(C)CN(C(=O)c1cccc(S(=O)(=O)N2CCN(c3ccc(F)cc3)CC2)c1)C1CCS(=O)(=O)C1 (stereo not given)	0.8%	5.5%	i	-14.1	-19.3%	-60.4%
CCN(CC)CCNC(=O)CCc1nnc2ccc(N3CCC(C)CC3)nn12	12.7%	5.0%	i	2.5	-0.2%	5.2%
Cc1cccc(NS(=O)(=O)c2ccc(Oc3ccccc3)cc2)n1	0.3%	-10.3%	i	-5.8	22.4µM*	?
Cc1ccc2c(c1)nnn2C1CCN(C(=O)NCc2ccccc2)CC1	-1.6%	-2.7%	i	?	·	8.7%[15.4 µM]
COc1ccc(C(O)c2nc(-c3ccccc3)cs2)cc1 (stereo not given)	·	·	i	·	0.2%	·
O=[N+]([O-])c1cc(/C=N\Nc2nc(-c3ccccc3)cs2)ccc1O	2.9%	?	i	-65.4*	·	-49.7%
COc1ccc(CC(=O)Nc2nc(-c3ccc(OC)c(OC)c3)cs2)cc1OC	1.3%	28.2µM*	i	-26.8	·	4.4%[15.4 µM]
O[C@@H]1CO[C@H]2[C@@H]1OC[C@@H]2O	·	·	·	9.3	·	·
